Activity calls are given as the source filed them. Rule for the calls: active = hit-call score of the fitted dose curve at least 0.9, where 1 is the maximum; inactive = score below 0.9.
Experiments:
Settings in all cases: mRNA level, 48 h; actives raise or lower the signal
[1] = read-out: matrix metalloproteinase-10 (MMP10), MMP10 (gene 4319); assay: LTEA_HepaRG_MMP10: Life Technologies and Expression Analysis (LTEA) Assay for matrix metalloproteinase-10 (MMP10) using HepaRG (AID 2283517)
Outline: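 Transcript levels come from Fluidigm qRT-PCR normalized to three housekeeping genes, with curves fitted bidirectionally against 0.5% DMSO. Human HepaRG cells were dosed for 48 hours at concentrations up to 100 uM.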

MYC, MYC (gene 4609) = assay: LTEA_HepaRG_MYC: Life Technologies and Expression Analysis (LTEA) Assay for MYC using HepaRG (AID 2283518)
Outline: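 Expression changes were scored by TaqMan qRT-PCR with ACTB, GAPDH and POLR2A normalization. Cultures in serum-free induction medium received duplicate 8-point concentration series, highest 100 uM, for 48 h; DMSO (0.5%) served as baseline.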

[2] = read-out: matrix metalloproteinase-3 (MMP3), MMP3 (gene 4314); assay: LTEA_HepaRG_MMP3: Life Technologies and Expression Analysis (LTEA) Assay for matrix metalloproteinase-3 (MMP3) using HepaRG (AID 2283519)
Outline: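 qRT-PCR read-out of MMP3 mRNA (normalised to three housekeeping genes) in HepaRG liver cells after 48 h chemical exposure; 8-point half-log series, top 100 uM, 0.5% DMSO vehicle. Bidirectional curve fitting against DMSO baseline.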

[3] = read-out: Paternally Expressed 10 (PEG10), PEG10 (gene 23089); assay: LTEA_HepaRG_PEG10: Life Technologies and Expression Analysis (LTEA) Assay for Paternally Expressed 10 (PEG10) using HepaRG (AID 2283520);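 for AC50: PEG10 transcript by qRT-PCR normalised to ACTB GAPDH and POLR2A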
Outline: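 qRT-PCR read-out: PEG10 mRNA normalised to three housekeeping genes, fitted bidirectionally against 0.5% DMSO vehicle. HepaRG cells received test chemicals for 48 h in serum-free induction medium, 8 points, top 100 uM, half-log steps.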

[4] = read-out: Nuclear factor NF-kappa-B p105 subunit (Homo sapiens) (UniProt P19838); assay: LTEA_HepaRG_NFKB1: Life Technologies and Expression Analysis (LTEA) Assay for Nuclear Factor Kappa B Subunit 1 (NFKB1) using HepaRG (AID 2283521)
Outline: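 Differentiated human HepaRG cells in serum-free induction medium with 0.5% DMSO were exposed for 48 h to eight half-log concentrations, top 100 uM, in duplicate. NFKB1 mRNA measured by Fluidigm TaqMan qRT-PCR, normalised to ACTB, GAPDH and POLR2A; bidirectional fit versus DMSO.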

[5] = read-out: Phosphatase and tensin (PTEN), PTEN (gene 5728); assay: LTEA_HepaRG_PTEN: Life Technologies and Expression Analysis (LTEA) Assay for Phosphatase and tensin (PTEN) using HepaRG (AID 2283523)
Outline: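 HepaRG, 48 h exposure, 8-pt half-log series from 100 uM top, 0.5% DMSO vehicle, duplicates. Readout: Fluidigm qRT-PCR of PTEN transcript; housekeeping normalization (ACTB, GAPDH, POLR2A). Gain or loss fitted relative to DMSO baseline.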

[6] = read-out: solute carrier (SLC22A1), SLC22A1 (gene 6580); assay: LTEA_HepaRG_SLC22A1: Life Technologies and Expression Analysis (LTEA) Assay for solute carrier (SLC22A1) using HepaRG (AID 2283524)
Outline: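 qRT-PCR readout (TaqMan, Fluidigm arrays) of SLC22A1 transcript, normalized to three housekeeping genes; bidirectional curve fit relative to 0.5% DMSO vehicle. Differentiated human HepaRG cells, 48 h chemical exposure, top concentration 100 uM, half-log steps, eight points.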

[7] = read-out: Pyruvate Dehydrogenase Kinase 4 (PDK4), PDK4 (gene 5166); assay: LTEA_HepaRG_PDK4: Life Technologies and Expression Analysis (LTEA) Assay for Pyruvate Dehydrogenase Kinase 4 (PDK4) using HepaRG (AID 2283525)
Outline: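 HepaRG (human liver line), 48 h chemical exposure, 8-pt half-log CRC top 100 uM, 0.5% DMSO vehicle, duplicates. Readout: TaqMan qRT-PCR of PDK4 mRNA, housekeeping-normalized; gain/loss fit relative to DMSO baseline.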

[8] = read-out: NAD(P)H dehydrogenase [quinone] 1 (NQO1), NQO1 (gene 1728); assay: LTEA_HepaRG_NQO1: Life Technologies and Expression Analysis (LTEA) Assay for NAD(P)H dehydrogenase [quinone] 1 (NQO1) using HepaRG (AID 2283526)
Outline: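 qRT-PCR read-out (Fluidigm TaqMan), normalized to three housekeeping genes, after 48 h chemical exposure of HepaRG cells. Concentrations: eight points, top 100 uM, half-log steps, 0.5% DMSO vehicle. Gain or loss of signal fitted relative to DMSO.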

[9] = read-out: Nuclear factor erythroid 2-related factor 2 (Homo sapiens) (UniProt Q16236); assay: LTEA_HepaRG_NFE2L2: Life Technologies and Expression Analysis (LTEA) Assay for Nuclear factor erythroid 2-related factor 2 (NFE2L2) Transcription Factor using HepaRG (AID 2283527)
Outline: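 HepaRG, 48 h dosing, 8-pt half-log series from 100 uM in 0.5% DMSO, duplicates. Read-out: NFE2L2 mRNA by qRT-PCR (ACTB/GAPDH/POLR2A normalization). Bidirectional curve fit vs DMSO baseline.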

[10] = read-out: succinate dehydrogenase complex iron sulfur subunit B (SDHB), SDHB (gene 6390); assay: LTEA_HepaRG_SDHB: Life Technologies and Expression Analysis (LTEA) Assay for succinate dehydrogenase complex iron sulfur subunit B (SDHB) using HepaRG (AID 2283528)
Outline: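 HepaRG cells (~100,000/well, plated 48 h) exposed in duplicate for 48 h in serum-free induction medium to 8-point half-log series from 100 uM in 0.5% DMSO; mRNA by qRT-PCR normalised to ACTB, GAPDH, POLR2A; bidirectional fit versus DMSO.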

[11] = read-out: Signal transducer and activator of transcription 3 (Homo sapiens) (UniProt P40763); assay: LTEA_HepaRG_STAT3: Life Technologies and Expression Analysis (LTEA) Assay for Signal transducer and activator of transcription (STAT3) using HepaRG (AID 2283529)
Outline: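 HepaRG, 48 h exposure, 8-pt half-log series (top 100 uM), 0.5% DMSO vehicle, duplicates. Readout: STAT3 transcript by Fluidigm qRT-PCR, housekeeping-normalized; bidirectional fit vs DMSO baseline.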

[12] = read-out: solute carrier (SLCO1B1), SLCO1B1 (gene 10599); assay: LTEA_HepaRG_SLCO1B1: Life Technologies and Expression Analysis (LTEA) Assay for solute carrier (SLCO1B1) using HepaRG (AID 2283530)
Outline: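 Human HepaRG cultures treated for 48 h with an eight-concentration half-log series topping at 100 uM; SLCO1B1 measured by qRT-PCR and fitted bidirectionally relative to DMSO.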

[13] = read-out: sulfotransferase 2A1 (SULT2A1), SULT2A1 (gene 6822); assay: LTEA_HepaRG_SULT2A1: Life Technologies and Expression Analysis (LTEA) Assay for sulfotransferase 2A1 (SULT2A1) using HepaRG (AID 2283531)
Outline: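 Gene-expression endpoint in a human liver cell line: SULT2A1 mRNA change after 48 h chemical treatment, curves fitted in both directions relative to 0.5% DMSO vehicle. Concentrations spanned eight half-log steps from 100 uM.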

[14] = read-out: Transforming Growth Factor (TGFA), TGFA (gene 7039); assay: LTEA_HepaRG_TGFA: Life Technologies and Expression Analysis (LTEA) Assay for Transforming Growth Factor (TGFA) using HepaRG (AID 2283532)
Outline: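 qRT-PCR read-out of TGFA transcript, normalized to three housekeeping genes, fitted bidirectionally against 0.5% DMSO baseline. Human HepaRG cultures received chemicals for 48 h at eight half-log concentrations, top 100 uM.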

[15] = read-out: Transforming Growth Factor (TGFB1), TGFB1 (gene 7040); assay: LTEA_HepaRG_TGFB1: Life Technologies and Expression Analysis (LTEA) Assay for Transforming Growth Factor (TGFB1) Transporter using HepaRG (AID 2283533)
Outline: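 Eight-point concentration-response (max 100 uM, half-log) in HepaRG under serum-free induction conditions, 48 h. TGFB1 mRNA by qRT-PCR, housekeeping-normalized.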

TIMP1, TIMP1 (gene 7076) = assay: LTEA_HepaRG_TIMP1: Life Technologies and Expression Analysis (LTEA) Assay for TIMP1 using HepaRG (AID 2283534)
Outline: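 TIMP1 induction or repression in HepaRG cells after 48 h chemical exposure (eight concentrations, highest 100 uM), assessed by normalized qRT-PCR with bidirectional fitting to DMSO controls.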

[16] = read-out: Tumor necrosis factor receptor 1 (TNFRSF1A), TNFRSF1A (gene 7132); assay: LTEA_HepaRG_TNFRSF1A: Life Technologies and Expression Analysis (LTEA) Assay for Tumor necrosis factor receptor 1 (TNFRSF1A) using HepaRG (AID 2283535)
Outline: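 Assay uses 48 h chemical treatment of differentiated HepaRG monolayers, tested in duplicate at eight concentrations from 100 uM downward in 0.5% DMSO. mRNA is normalized to ACTB, GAPDH and POLR2A, with induction or suppression fitted relative to vehicle.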

[17] = read-out: Thyroid Hormone Responsive (THRSP), THRSP (gene 7069); assay: LTEA_HepaRG_THRSP: Life Technologies and Expression Analysis (LTEA) Assay for Thyroid Hormone Responsive (THRSP) using HepaRG (AID 2283536)
Outline: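 qRT-PCR read-out (Fluidigm TaqMan), housekeeping-normalized (ACTB/GAPDH/POLR2A). HepaRG, 48 h chemical exposure, 8-pt half-log series from 100 uM in 0.5% DMSO, duplicates. Bidirectional curve fit vs 0.5% DMSO baseline.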

Measured: AC50

Chain of Nuclear factor erythroid 2-related factor 2 (Homo sapiens) (Q16236 whole entry, looked up): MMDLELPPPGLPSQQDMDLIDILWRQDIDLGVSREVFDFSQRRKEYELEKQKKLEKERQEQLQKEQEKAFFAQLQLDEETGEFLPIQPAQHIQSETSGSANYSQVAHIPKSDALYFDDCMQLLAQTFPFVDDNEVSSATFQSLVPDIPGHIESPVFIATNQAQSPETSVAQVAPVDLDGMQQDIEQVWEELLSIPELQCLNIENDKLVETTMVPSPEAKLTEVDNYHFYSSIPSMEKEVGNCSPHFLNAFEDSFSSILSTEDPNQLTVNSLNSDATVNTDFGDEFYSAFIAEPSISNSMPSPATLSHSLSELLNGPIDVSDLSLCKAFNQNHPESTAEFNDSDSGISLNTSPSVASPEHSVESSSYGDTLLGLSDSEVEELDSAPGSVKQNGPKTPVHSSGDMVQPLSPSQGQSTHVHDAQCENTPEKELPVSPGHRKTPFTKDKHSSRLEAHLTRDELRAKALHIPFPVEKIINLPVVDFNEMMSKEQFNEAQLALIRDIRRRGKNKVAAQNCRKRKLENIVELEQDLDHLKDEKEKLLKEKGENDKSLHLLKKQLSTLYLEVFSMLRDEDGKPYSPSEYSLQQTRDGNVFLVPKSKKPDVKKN
Chain of Signal transducer and activator of transcription 3 (Homo sapiens) (P40763 whole entry, looked up): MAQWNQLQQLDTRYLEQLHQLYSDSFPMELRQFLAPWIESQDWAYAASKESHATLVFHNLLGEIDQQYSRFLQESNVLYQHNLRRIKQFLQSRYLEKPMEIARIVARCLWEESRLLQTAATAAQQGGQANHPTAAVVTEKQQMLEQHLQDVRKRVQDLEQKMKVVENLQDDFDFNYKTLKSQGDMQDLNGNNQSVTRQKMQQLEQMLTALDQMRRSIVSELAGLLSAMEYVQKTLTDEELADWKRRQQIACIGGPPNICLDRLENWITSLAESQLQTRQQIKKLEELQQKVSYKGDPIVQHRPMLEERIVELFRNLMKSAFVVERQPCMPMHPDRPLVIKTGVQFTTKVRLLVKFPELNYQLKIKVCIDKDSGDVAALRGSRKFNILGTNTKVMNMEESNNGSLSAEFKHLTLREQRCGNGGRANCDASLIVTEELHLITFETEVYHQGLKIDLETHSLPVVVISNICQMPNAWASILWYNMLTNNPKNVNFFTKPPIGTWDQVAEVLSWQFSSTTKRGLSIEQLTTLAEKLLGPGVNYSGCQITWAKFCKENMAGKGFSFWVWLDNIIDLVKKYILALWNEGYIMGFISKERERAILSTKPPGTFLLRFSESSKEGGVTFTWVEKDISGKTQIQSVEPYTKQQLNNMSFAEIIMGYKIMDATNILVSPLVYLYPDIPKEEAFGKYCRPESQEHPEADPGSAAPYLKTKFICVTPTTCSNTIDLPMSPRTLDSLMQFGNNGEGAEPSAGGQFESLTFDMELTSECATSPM
Chain of Nuclear factor NF-kappa-B p105 subunit (Homo sapiens) (P19838 whole entry, looked up): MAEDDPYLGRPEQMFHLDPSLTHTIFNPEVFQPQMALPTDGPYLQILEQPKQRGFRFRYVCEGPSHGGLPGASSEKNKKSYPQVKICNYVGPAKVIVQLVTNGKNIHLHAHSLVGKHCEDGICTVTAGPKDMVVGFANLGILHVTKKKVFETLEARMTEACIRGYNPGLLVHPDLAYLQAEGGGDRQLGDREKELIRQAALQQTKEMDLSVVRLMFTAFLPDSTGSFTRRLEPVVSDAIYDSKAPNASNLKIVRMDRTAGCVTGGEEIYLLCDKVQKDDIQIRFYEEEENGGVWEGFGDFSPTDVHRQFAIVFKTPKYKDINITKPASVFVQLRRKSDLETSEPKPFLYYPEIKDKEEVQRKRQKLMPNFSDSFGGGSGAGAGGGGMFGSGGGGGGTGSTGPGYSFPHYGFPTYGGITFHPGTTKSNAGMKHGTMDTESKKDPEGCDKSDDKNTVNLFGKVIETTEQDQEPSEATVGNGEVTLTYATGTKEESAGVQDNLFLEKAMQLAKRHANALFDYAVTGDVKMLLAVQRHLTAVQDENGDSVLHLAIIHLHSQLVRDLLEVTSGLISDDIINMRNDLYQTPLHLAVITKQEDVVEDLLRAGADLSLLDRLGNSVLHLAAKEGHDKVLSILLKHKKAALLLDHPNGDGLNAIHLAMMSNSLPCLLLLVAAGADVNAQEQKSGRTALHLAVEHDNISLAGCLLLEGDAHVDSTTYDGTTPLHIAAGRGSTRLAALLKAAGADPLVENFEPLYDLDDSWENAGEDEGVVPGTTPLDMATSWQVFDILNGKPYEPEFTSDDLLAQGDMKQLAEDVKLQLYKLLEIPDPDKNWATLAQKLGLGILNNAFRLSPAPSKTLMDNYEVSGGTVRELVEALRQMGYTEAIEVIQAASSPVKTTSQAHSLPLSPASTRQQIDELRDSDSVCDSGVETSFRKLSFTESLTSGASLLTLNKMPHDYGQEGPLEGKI

CC[C@H]1CC[C@H](NCc2cc3c(cc2OC)[C@H]2C[C@H]2C(=O)N3C)[C@H](c2ccccc2)N1
active: [13] 50 µM | [17] 29.3 µM
inactive: [1] | MYC, MYC (gene 4609) | [2] | [3] | [4] | [5] | [6] | [7] | [8] | [9] | [10] | [11] | [12] | [14] | [15] | TIMP1, TIMP1 (gene 7076) | [16]

O=C(CCCCCCCCc1cccnc1)N1CCC(C=C(c2ccccc2)c2ccccc2)CC1
active: [1] 31.8 µM | MYC, MYC (gene 4609) 27.4 µM | [2] 86.8 µM | [3] 50 µM | [4] 31.4 µM | [6] 24.4 µM | [7] 89.4 µM | [8] 80 µM | [9] 24.9 µM | [12] 50 µM | [13] 30.6 µM | [14] 27 µM | TIMP1, TIMP1 (gene 7076) 78.7 µM | [16] 79.2 µM | [17] 18.8 µM
inactive: [5] | [10] | [11] | [15]

CC(C)CC(C)(O)C#CC(C)(O)CC(C)C (centres undefined)
inactive: [1] | MYC, MYC (gene 4609) | [2] | [3] | [4] | [5] | [6] | [7] | [8] | [9] | [10] | [11] | [12] | [13] | [14] | [15] | TIMP1, TIMP1 (gene 7076) | [16] | [17]

CC(O)CN(CCN(CC(C)O)CC(C)O)CC(C)O (centres undefined)
inactive: [1] | MYC, MYC (gene 4609) | [2] | [3] | [4] | [5] | [6] | [7] | [8] | [10] | [11] | [12] | [13] | [14] | [15] | TIMP1, TIMP1 (gene 7076) | [16] | [17]
active: [9] 12.6 µM

COCCOc1cc2cc(C(=O)NC3CCN(C(C)C)CC3)n(CC(=O)Nc3ccc(Cl)cn3)c2cn1
inactive: [1] | MYC, MYC (gene 4609) | [2] | [4] | [8] | [9] | [10] | [11] | [13] | [14] | [15] | [16]
active: [3] 45 µM | [5] 45 µM | [6] 62.1 µM | [7] 37.4 µM | [12] 56.5 µM | TIMP1, TIMP1 (gene 7076) 18.2 µM | [17] 51.5 µM

CNCc1ccc(NC(=O)c2c[nH]c3c2C(=O)CCC3)cc1
inactive: [1] | MYC, MYC (gene 4609) | [2] | [3] | [4] | [5] | [6] | [7] | [8] | [9] | [10] | [11] | [12] | [13] | [14] | [15] | TIMP1, TIMP1 (gene 7076) | [16] | [17]
